This is an account of results in PubChem BioAssay (NCI).

Structures are written as SMILES. This is part of a sample that, as a whole, favours compounds with a hit. Of some 83,000 tested, about 20% had one in any assay.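 Interpretation: 100, growth as untreated; towards 0, rising growth inhibition; 0, no net growth; 0 to -100, cell death. Compounds scoring below 10 were considered active.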 A number with no mark means an inactive call. Calls of active or inactive are those of the source.

What all share (assay): NCI-60 one-dose screen, 48 h (100 = growth as untreated, 0 = no growth, -100 = all killed)
Holding throughout (conditions): 10 µM unless noted

The test system of assay [1] is DU-145 prostate.
For assay [2], the system named is K-562 leukemia.
Assay [3] deals with MALME-3M melanoma.
The subject of assay [4] is MDA-MB-231 breast.
In assay [5] the test system is RXF 393 renal.
For assay [6], the system named is SF-268 CNS.
Assay [7] concerns SF-295 CNS.
Assay [8] concerns SF-539 CNS.
The subject of assay [9] is UACC-257 melanoma.
The test system of assay [10] is M14 melanoma.

With `COc1cccc(/C=C/C(=O)c2c(C)nc3ccccc3c2/C=C/c2ccc(C)cc2)c1OC`, the growth in assay [1] was 52.3%; in assay [2] it was 17.3%; in assay [3], 79.1%; in assay [4], 63.8%; in [5] it was 53.8%; in [6], 70.3%. Besides, the growth in [7] was 65.7%; in assay [8], 72.8%; in assay [9], 67.5%; in assay [10], 73.7%.

Consider `O=C(CCCCCCSc1nc(-c2ccccc2)cc(-c2ccc(Cl)cc2)n1)NO`, for which the growth in assay [1] was 6.26% (active); in assay [2] it was 8.35% (active); in assay [3], 7.3% (active); in assay [4], 25.3%; in assay [5] it was -17% (active); in [6], 15%. Besides, the growth was 27.1% in assay [7], 25% in assay [8], 6.32% (active) in assay [9] and 6.52% (active) in [10].

For `O=C(c1ccccc1)N1N=C(c2ccccc2)CC1c1nnc2n(Cc3ccccc3)c(=O)c3c4c(sc3n12)CCCC4` (stereo not given), the growth was 116% in assay [1]; 116% in [2]; 85.2% in [3]; 111% in assay [4]; 104% in assay [5]; 99.3% in assay [6]. The growth was 138% in assay [7], 92.1% in assay [8], 112% in assay [9] and 111% in assay [10].

For the compound `O=c1c2cc(F)ccc2sc2c(Nc3cccnc3)nc3ccccc3c12`, the growth was 107% in [1]; 86.4% in assay [2]; 103% in [3]; 72.2% in assay [4]; 88.4% in [5]; 89.5% in assay [6]. Moreover, the growth in [7] was 95.2%; in [8], 82.1%; in [9], 97.8%; in assay [10] it was 104%.

Regarding `Cc1ccc(N(C(=O)CCc2c[nH]c3ccccc23)[C@H](C(=O)Nc2ccc(Cl)cc2)c2cccc([N+](=O)[O-])c2)cc1`, the growth in [1] was 81.6%; in [2] it was 37.8%; in [3], 99%; in assay [4] it was 75.4%; in [5] it was 95.7%; in [6], 70.7%. Besides, the growth in [7] was 105%; in assay [8] it was 89.7%; in assay [9], 90.1%; in assay [10] it was 78.4%.

Turning to `Cc1ccc(S(=O)(=O)Oc2cc(OS(=O)(=O)c3ccc(C)cc3)cc(OS(=O)(=O)c3ccc(C)cc3)c2)cc1`, the growth in assay [1] was 108%; in assay [2], 94.4%; in [3] it was 133%; in assay [4] it was 92.2%; in assay [5], 99.6%; in [6] it was 99%. Besides, the growth in [7] was 86.9%; in assay [8], 95%; in assay [9] it was 104%; in [10], 108%.

As for `Cc1ccc(C(=O)CSc2nc(-c3ccc(Br)cc3)c(C#N)c(=O)[nH]2)cc1`, the growth is 104% in assay [1]; 53.3% in assay [2]; 93% in assay [3]; 96.4% in assay [4]; 99.1% in [5]; 97.5% in assay [6]. Moreover, the growth was 106% in [7], 94.8% in assay [8], 98.7% in [9] and 92.7% in assay [10].

As to `CC1=C([Se]CC(OC(=O)[C@@H](CO)NC(=O)OC(C)(C)C)C(=O)NC(C)(C)C)C(=O)c2ccccc2C1=O` (stereo not given in full), the growth in [1] was -71.1% (active); in assay [2] it was -37% (active); in assay [3], -64.9% (active); in assay [4], -82.2% (active); in [5], -86.2% (active); in [6], -75.1% (active). Besides, the growth was -37.4% (active) in assay [7], -100% (active) in assay [8], -87.1% (active) in [9] and -100% (active) in assay [10].

Turning to `Cc1ccc(NS(=O)(=O)c2ccc3c(c2)C(=O)CC(c2ccc(C(=O)C(C)C)cc2)N3)cc1C` (stereo not given), the growth was 83.5% in assay [1]; 39.7% in assay [2]; 51.1% in [3]; 78.5% in assay [4]; 75.3% in assay [5]; 68% in assay [6]. Also, the growth is 37.7% in [7], 71.5% in [8], 43.1% in [9] and 73% in assay [10].

For `CNS(=O)(=O)c1n[nH]nc1-c1cc(C(C)(C)C)c(O)c(C(C)(C)C)c1`, the growth was 110% in assay [1]; 98.7% in assay [2]; 88.3% in [3]; 103% in assay [4]; 114% in assay [5]; 99.3% in assay [6]. The growth was 92.4% in assay [7], 99.4% in assay [8], 84.7% in assay [9] and 95.9% in [10].

For the compound `Cc1ccc(NCCN(C)C)c2c(=O)c3ccccc3sc12`, the growth is 23.8% in [1]; 21.3% in assay [2]; 76.4% in assay [3]; 24.3% in assay [4]; 2.41% (active) in assay [5]; 17.1% in [6]. Also, the growth in assay [7] is 29.4%; in assay [8], 30.8%; in [9], 1.5% (active); in [10], 5.06% (active).

On to `Cc1cc(/C=C\c2ccc3ccccc3[n+]2C)c(O)c2ncccc12`, for which the growth in [1] is 26.2%; in assay [2], 8.28% (active); in assay [3] it was -4.74% (active); in assay [4], 4.71% (active); in assay [5] it was -20.3% (active); in [6] it was 14.1%. Also, the growth was 0.202% (active) in [7], -36.9% (active) in assay [8], 16.4% in [9] and -51.6% (active) in [10].

As for `CC(C)C(NC(=O)C1(NC(=O)OCc2ccccc2)CCCC1)C(=O)O` (stereo not given), the growth is 118% in assay [1]; 91.7% in assay [2]; 111% in assay [3]; 105% in assay [4]; 134% in assay [5]; 111% in assay [6]. Moreover, the growth in [7] was 112%; in assay [8], 111%; in [9] it was 89.2%; in assay [10], 102%.

For the compound `CCN(CC)Cc1cccc(C(=O)OC)c1`, the growth is 111% in assay [1]; 110% in assay [2]; 95.3% in assay [3]; 100% in assay [4]; 105% in assay [5]; 104% in assay [6]. The growth is 97.8% in assay [7], 94% in assay [8], 73.4% in assay [9] and 91.7% in assay [10].

Turning to `CCOc1c(C#N)nnc2c(C#N)c(NC(=O)c3ccccc3)nn12`, the growth was 109% in assay [1]; 98.6% in assay [2]; 103% in [3]; 100% in assay [4]; 110% in assay [5]; 98.8% in [6]. The growth in assay [7] was 104%; in assay [8] it was 95.3%; in assay [9], 97%; in assay [10], 99.1%.

With `NC(N)=NN=C(c1ccccc1)c1ccccc1`, the growth was 22.8% in assay [1]; 21.7% in [2]; 48.8% in assay [3]; 59.6% in assay [4]; -28.4% (active) in assay [5]; 46.1% in [6]. Moreover, the growth in assay [7] is 43%; in [8], 19.3%; in [9] it was 64.4%; in assay [10], -6.76% (active).

As for `O=C1Nc2ccc(F)cc2C12Nc1cc(Cl)ccc1S2` (stereo not given), the growth in [1] is 101%; in [2] it was 48.6%; in assay [3] it was 88.6%; in assay [4], 88.1%; in assay [5], 110%; in assay [6], 100%. Moreover, the growth in assay [7] is 89.8%; in assay [8] it was 93.8%; in assay [9], 109%; in [10], 90.9%.

As for `COc1cc(/C=N/n2c(CN3CCOCC3)nc3ccccc3c2=O)cc(OC)c1OC`, the growth is 115% in assay [1]; 97.2% in assay [2]; 106% in [3]; 102% in [4]; 117% in assay [5]; 98.1% in assay [6]. Also, the growth in assay [7] is 98.6%; in [8], 97.9%; in assay [9], 97%; in [10], 102%.

In the case of `N[C@@H](CCCCNCC(=O)O)C(=O)O`, the growth in assay [1] was 103%; in [2], 100%; in assay [3], 97.6%; in [4], 89.1%; in [5], 108%; in assay [6] it was 102%. The growth in assay [7] is 100%; in assay [8] it was 92.7%; in assay [9] it was 101%; in assay [10], 104%.

Consider `O=c1c2c3c(sc2nc(N/N=C/c2ccc(Br)cc2)n1Cc1ccccc1)CCCC3`, for which the growth in assay [1] is 81.6%; in assay [2] it was 79.9%; in assay [3] it was 91.6%; in [4] it was 50.2%; in assay [5], 73.2%; in assay [6] it was 68.4%. For the same compound, the growth in assay [7] is 34.3%; in [8], 50%; in assay [9] it was 78.9%; in assay [10] it was 75.8%.

Take `CN(C)c1ccc(-c2ccc3[nH]c(=O)nc(-c4ccccc4)c3c2)cn1`: the growth in assay [1] is 65.1%; in assay [2], 7.91% (active); in assay [3], 51.2%; in assay [4], 44.6%; in assay [5] it was 64.5%; in assay [6], 55.5%. Also, the growth is 39.5% in assay [7], 28.3% in assay [8], 80.8% in [9] and 13.7% in assay [10].

With `O=C1/C(=C/c2ccc(Br)cc2)C=C(c2ccccc2)N1CCc1ccccc1`, the growth was 54.1% in assay [1]; 75.5% in assay [2]; 50.5% in assay [3]; 24.8% in assay [4]; 31.5% in assay [5]; 33.7% in assay [6]. Besides, the growth is -25.6% (active) in [7], 36% in assay [8], 43.7% in assay [9] and 49.9% in assay [10].

On to `O=C1OC(c2nc3ccccc3s2)=C/C1=C\c1ccc(O)cc1`, for which the growth is 111% in assay [1]; 102% in assay [2]; 100% in assay [3]; 87.2% in assay [4]; 119% in [5]; 100% in [6]. Besides, the growth was 101% in [7], 93% in assay [8], 114% in [9] and 105% in [10].

As for `CN(C)c1ccc(/C=C/C(=O)c2cccc(Nc3nc(Nc4ccccc4)nc(Nc4ccccc4)n3)c2)cc1`, the growth in [1] was 99.4%; in [2] it was 67.7%; in assay [3], 88.2%; in [4], 81.8%; in assay [5], 77.5%; in assay [6] it was 97.2%. The growth in assay [7] was 129%; in assay [8] it was 87.9%; in assay [9], 110%; in assay [10], 91.5%.

`COc1cc(-c2nc(N3CCN(C)CC3)c3ccccc3n2)cc(OC)c1OC`: the growth in assay [1] is 82.4%; in assay [2], 44.8%; in [3], 63.8%; in assay [4] it was 61.2%; in assay [5], 51.4%; in [6], 56.8%. In addition, the growth in [7] was 28.6%; in assay [8] it was 39.3%; in assay [9] it was 58.2%; in assay [10], 42%.

`Cc1ccc2nc(NC(=O)CSc3nc(-c4ccccc4)c(C#N)c(=O)n3Cc3ccccc3)sc2c1`: the growth is 103% in [1]; 73.3% in assay [2]; 78.6% in assay [3]; 82.5% in assay [4]; 75.8% in assay [5]; 92.1% in assay [6]. The growth in assay [7] is 95.3%; in assay [8] it was 90.4%; in assay [9] it was 98.3%; in assay [10], 88.1%.
